The values below come from PubChem BioAssay (NCATS).

Experiment [1] in a line: qHTS Assay for Identifying Gametocytocidal Compounds (AID 743244).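 Further: on the % scale 0 is the no-effect control and ±100 the full control effect; actives lower the fluorescent signal which means gametocytes are killed.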 The settings on record: P. falciparum 3D7 stage III-V gametocytes, alamarBlue, 72 h; stronger effect = lower value. The procedure, abridged:
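Stage III-V P. falciparum 3D7 gametocytes, 20,000 per well, were exposed to compounds for 72 h at 37C, 5% CO2. AlamarBlue was then added for 24 h and viability was read as fluorescence at Ex 525/Em 598 nm.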
For orientation: Quantitative high-throughput screening tests each substance at several concentrations.

Experiment [2] in a line: qHTS to identify inhibitors of the type 1 interferon - major histocompatibility complex class I in skeletal muscle: primary screen against the NCATS Mechanism Interrogation Plate v5.0 (MIPE) Libary (AID 1347411). Further: nearly all actives have a fitted effect of over 65% in size. Further: potency means the concentration at half of the fitted maximal effect. The essentials: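 Immortalized human myoblasts (C25cl48) with HiBit knocked into endogenous HLA-B*08:01 were stimulated with 4 ng/ml IFN-beta and given compounds in 11-point 1:3 titration from 46 uM. After 24 h at 37 C, lytic HiBiT luminescence was read.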

Experiment [3] in a line: Primary qHTS for inhibitors of nuclear receptor binding SET domain protein 2 (NSD2) in an isogenic RCH-ACV NSD2 p.E1099K mutant (9B) (AID 1645876). Further: nearly all actives have a fitted effect of over 70% in size. Further: potency means the concentration at half of the fitted maximal effect.
Experiment [4] can be described thus: Primary qHTS for inhibitors of nuclear receptor binding SET domain protein 2 (NSD2) in an RCH-ACV wild type WT cells (2C) (AID 1645877). Further: nearly all actives have a fitted effect of over 70% in size. Further: potency means the concentration at half of the fitted maximal effect.
Experiment [5] addresses Phospholipid hydroperoxide glutathione peroxidase GPX4 (Homo sapiens) (UniProt P36969). The experiment can be described thus: Primary qHTS Assay for Inhibitors of Recombinant Selenoprotein Glutathione Peroxidase 4 (GPX4) (AID 1845192). Further: nearly all actives have a fitted effect of over 65% in size. Further: potency means the concentration at half of the fitted maximal effect. Particulars: outcome: dose series up to 50 µM unless noted. The procedure, abridged: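 GR-coupled assay: recombinant GPX4 preincubated 30 min with compound at room temperature; final 200 nM GPX4, 1 mM GSH, 0.5 mM cumene hydroperoxide, 0.5 mM NADPH, 100 nM GR, 0.01% BSA, pH 7.5 Tris. NADPH fluorescence (340/450 nm) read at 0 and 15 min.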

The nature of experiment [6]: qHTS drug screen for cell cycle checkpoint inhibitors in PARPi-resistant BRCA-mutant ovarian cancer cell lines. (AID 1963452; calls by dose curve). Particulars: PEO1/OlaR viability, CellTiter-Glo luminescence, 96 h, stronger effect = lower value. The essentials:
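PEO1, PEO4 and PEO1/OlaR ovarian cancer cells, 600 per well, exposed 96 h at 37C to a dilution series. Viability read by CellTiter-Glo luminescence, normalized to DMSO and empty wells; activity summarized as Z-AUC.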

In experiment [7] the target is Glutathione peroxidase 1 (Homo sapiens) (UniProt P07203). The experiment can be described thus: Primary qHTS Assay for Inhibitors of Recombinant Selenoprotein Glutathione Peroxidase 1 (GPX1) (AID 1845191). Further: on the % scale 0 is the no-effect control and ±100 the full control effect; nearly all actives have a fitted effect of over 65% in size. The procedure, abridged:
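GR-coupled assay: compounds preincubated 30 min at room temperature with GPX1, then reaction started with CHP; final 10 nM GPX1, 1 mM GSH, 0.5 mM CHP, 0.5 mM NADPH, 100 nM GR, 0.01% BSA, pH 7.5 Tris buffer. NADPH fluorescence (340/450 nm) read at 0 and 15 min.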

The mark [8] stands for this setting: measured here: PEO1 parental Z-AUC.

Records with an inconclusive call do not appear. Active and inactive are the calls of the source. Unless noted, the call rests on the fitted dose curve; in most records, active means well fitted curve in the direction sought with a large enough effect; inconclusive means small, poorly fitted or top-dose-only effect, or another doubt; inactive means no such curve, though single readings can be large; an effect the other way counts as inactive or inconclusive.

Phospholipid hydroperoxide glutathione peroxidase GPX4 (Homo sapiens), sequence (P36969 whole entry, looked up): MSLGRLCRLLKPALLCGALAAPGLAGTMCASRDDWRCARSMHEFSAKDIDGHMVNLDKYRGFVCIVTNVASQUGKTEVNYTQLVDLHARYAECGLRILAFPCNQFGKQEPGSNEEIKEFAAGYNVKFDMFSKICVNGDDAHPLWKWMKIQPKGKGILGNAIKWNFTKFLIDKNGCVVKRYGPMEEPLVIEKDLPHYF
Glutathione peroxidase 1 (Homo sapiens), sequence (P07203 whole entry, looked up): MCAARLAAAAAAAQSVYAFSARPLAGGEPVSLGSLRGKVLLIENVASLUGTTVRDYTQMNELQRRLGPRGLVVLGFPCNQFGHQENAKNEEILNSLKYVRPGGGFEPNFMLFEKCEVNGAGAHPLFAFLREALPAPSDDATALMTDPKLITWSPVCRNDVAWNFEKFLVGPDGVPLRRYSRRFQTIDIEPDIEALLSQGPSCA

For the compound `CN1[C@@H]2CCC[C@H]1CC(NC(=O)c1nn(C)c3ccccc13)C2` (some centres not stated), in experiment [1], the max response is 3.13% (inactive). For the same compound, the Potency result in experiment [2], in experiment [3] and in experiment [4] was “inactive” in each case.
With `O=C(O)CC(C(=O)O)n1c(O)c(C2=c3cc(Br)ccc3=NC2=O)sc1=S` (configuration not stated), the Potency result in experiment [2], in experiment [3] and in experiment [4] was “inactive” in each case. The Potency in experiment [5] was 10.1 µM (active). In addition, the Z-AUC in experiment [6] was 1.23 (inactive); in experiment [6] (setting [8]) it was 0.91; in experiment [6] (measured here: PEO4 Z-AUC), 1.08.
For `CC(C)(O)CC[C@@H](O)[C@](C)(O)[C@H]1CC[C@@]2(O)C3=CC(=O)[C@@H]4C[C@@H](O)[C@@H](O)C[C@]4(C)[C@H]3CC[C@]12C`, the Potency result in experiment [2], in experiment [3], in experiment [4] and in experiment [5] was “inactive” throughout. Besides, the Z-AUC was 0.631 (inactive) in experiment [6], 0.684 in experiment [6] (setting [8]) and 0.947 in experiment [6] (measured here: PEO4 Z-AUC).
`CCCNC(=O)c1cn2ncnc(Nc3cc(C(=O)NC4CC4)ccc3C)c2c1C`: the Potency entry in experiment [2], in experiment [3], in experiment [4] and in experiment [5] was “inactive” each time. The Z-AUC is -0.306 (inactive) in experiment [6], 0.435 in experiment [6] (setting [8]) and 0.239 in experiment [6] (measured here: PEO4 Z-AUC).
`CCN(CC)CCNc1ccc(C)c2sc3ccccc3c(=O)c12`: the Potency is 26.2 µM (active) in experiment [2], 5.9 µM (active) in experiment [3] and 5.25 µM (active) in experiment [4]. Also, the Potency result in experiment [7] is “inactive”. For the same compound, the Z-AUC in experiment [6] was -1.21 (inactive); in experiment [6] (setting [8]) it was -0.605; in experiment [6] (measured here: PEO4 Z-AUC), -0.562.
In the case of `Cc1ccc(-c2nc(N)nc3c2nnn3Cc2cccc(CO[C@H]3CCOC3)n2)o1`, the Potency entry in experiment [2], in experiment [3] and in experiment [4] was “inactive” throughout. Moreover, the values for the Z-AUC in experiment [6], in experiment [6] (setting [8]) and in experiment [6] (measured here: PEO4 Z-AUC) were -1.33 (inactive), -0.982 and -1.11, respectively.
As to `CCC(C)CNCC(=O)N1CCc2sccc2C1c1cccc(C)n1` (configuration not stated), the Potency entry in experiment [2], in experiment [3], in experiment [4] and in experiment [5] was “inactive” in each case. The Z-AUC in experiment [6] is -0.668 (inactive); in experiment [6] (setting [8]) it was -0.627; in experiment [6] (measured here: PEO4 Z-AUC), -0.749.
Consider `O=c1oc2c(C3OCCCO3)c(O)ccc2c2c1CNCC2`, for which the Potency entry in experiment [2], in experiment [3] and in experiment [4] was “inactive” in each case. The Potency in experiment [5] was 14.3 µM (active). The Z-AUC in experiment [6] was 0.112 (inactive); in experiment [6] (setting [8]), -0.774; in experiment [6] (measured here: PEO4 Z-AUC), -0.202.
